# Source: PubChem BioAssay
# Several values for one entry are separate records, joined by “and”; a condition that tells them apart may be missing. Equal values may be shown once. Results filed as inconclusive are left out. Activity calls are given as the source filed them.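 The calls were made as follows, unless noted: active = normalized viability below 100% at a tested concentration; inactive = the rest.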
# Experiments:
# [1] = liver-stage malaria parasite load reduction – cell-based, known kinase inhibitor set, luminescence, hepatoma host viability (AID 624392; call rule not given here;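 also: infected cells incubated roughly two days before readout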); details: Plasmodium liver stage in hepatoma cells, luciferase luminescence, concentration not given here; liver cell % of control: measured here: host liver cell viability; parasite % of control: stronger effect = lower value
# [2] = viability loss in pontine glioma line – cell-based, SU-DIPG-XXV, MIPE5.0, CellTiter-Glo, qHTS, dose response (AID 1347065; cut-off not given, nearly all actives have AC50 up to about 26 µM;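 also: cells exposed to compound for 48 hours before ATP readout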); details: CellTiter-Glo ATP luminescence
# [3] = viability loss with induced miR-34 in A549 – imaging, A549 dox-inducible miR-34, nuclei and caspase counts, primary screen (AID 1347080;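 active = compounds whose cell count with miR-34 switched on is under 0.7 times the count with it off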); details: A549 miR-34 inducible, Hoechst nuclei count, 48 h
# [4] = compounds altering HSF1 focus formation in cells – imaging, Selleck Cancer Library (AID 1347162; in the data active = plate-normalised HSF1 focus index below about 0.46); details: human cells, HSF1 nuclear foci imaging, at 10 µM; SSMD: measured here: HSF1 foci SSMD mean; cell count: measured here: cell number; plate-normalised HSF1 focus index: stronger effect = lower value
# [5] = MELAS cybrid and Rieske KO viability enhancers – cell-based, MELAS cybrids, Rieske KO mouse fibroblasts, CellTiter-Glo, primary screen (AID 1508586;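 active = mean z-score across replicates of 1.96 or higher in either the MELAS or the Rieske mutant cell line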;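 also: z relative to plate mean and SD of compound and empty wells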); details: low glucose
# [6] = drug combination growth inhibition, ovarian cancer – cell-based, oncology-focused library, rucaparib conditional, profiling panel (AID 1508598); details: patient-derived ovarian cancer cells, CellTiter-Glo viability, 144 h, stronger effect = lower value
# [7] = JHH-DIPG-1 glioma cell viability, MIPE5.0 library, CellTiter-Glo luminescence, qHTS (AID 1347067; cut-off not given, nearly all actives have AC50 up to about 26 µM;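 also: cells exposed to compound for 48 hours before readout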); details: JHH-DIPG-1 glioma viability, CellTiter-Glo ATP luminescence
# [8] = growth inhibition of DIPG cells – cell-based, MIPE5.0 library, qHTS (AID 1347068; cut-off not given, nearly all actives have IC50 up to about 30 µM); details: SU-DIPG-XXV viability
# [9] = growth inhibition of DIPG cells – cell-based, MIPE4.0 library, CellTiter-Glo luminescence, qHTS (AID 1347066; cut-off not given, nearly all actives have AC50 up to about 30 µM;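 also: cells exposed to compound for 48 hours before readout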); details: SU-DIPG-VI viability, CellTiter-Glo ATP luminescence
# [10] = target: NAD(+) hydrolase SARM1 (Homo sapiens) (UniProt Q6SZW1); experiment: blocking NAD cleavage by SARM1 SAM-TIR – cell lysate, NAD-Glo luminescence (AID 1508614;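 active = compound whose remaining NAD level is above about 45 nM, limit read from the data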;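 also: higher remaining NAD means stronger inhibition of SARM1 NADase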); details: SAM-TIR HEK293T lysate NADase, at 1 µM, stronger effect = higher value
# Chain of NAD(+) hydrolase SARM1 (Homo sapiens) (Q6SZW1 whole entry, looked up): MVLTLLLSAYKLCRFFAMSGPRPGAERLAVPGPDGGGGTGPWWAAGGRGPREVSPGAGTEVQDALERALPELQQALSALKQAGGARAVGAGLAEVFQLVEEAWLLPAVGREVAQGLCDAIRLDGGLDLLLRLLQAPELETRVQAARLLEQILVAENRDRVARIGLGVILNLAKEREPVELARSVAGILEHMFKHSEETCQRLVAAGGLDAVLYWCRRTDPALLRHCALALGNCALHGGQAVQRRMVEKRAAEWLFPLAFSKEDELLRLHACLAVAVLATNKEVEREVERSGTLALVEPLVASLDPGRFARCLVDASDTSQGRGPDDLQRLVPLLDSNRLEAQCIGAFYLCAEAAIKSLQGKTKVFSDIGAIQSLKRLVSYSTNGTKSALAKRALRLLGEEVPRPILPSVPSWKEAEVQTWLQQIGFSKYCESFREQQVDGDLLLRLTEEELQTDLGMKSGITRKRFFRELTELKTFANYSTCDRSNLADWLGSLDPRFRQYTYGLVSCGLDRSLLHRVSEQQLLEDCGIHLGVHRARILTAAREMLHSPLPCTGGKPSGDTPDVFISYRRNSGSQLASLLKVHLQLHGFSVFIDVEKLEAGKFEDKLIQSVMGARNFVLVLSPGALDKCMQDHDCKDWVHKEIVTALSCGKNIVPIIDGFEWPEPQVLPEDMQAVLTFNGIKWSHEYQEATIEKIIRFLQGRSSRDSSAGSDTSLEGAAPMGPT
# [11] = stronger effect = lower value, cell number ratio, induced over uninduced
# [12] = measured here: relative caspase fold change +Dox/-Dox
# [13] = measured here: total cells with miR-34 induction, stronger effect = lower value
# [14] = measured here: total cells without miR-34 induction
# [15] = MELAS cybrid survival, CellTiter-Glo 48 h, stronger effect = higher value
# [16] = Rieske KO mouse fibroblast survival, CellTiter-Glo 72 h
# [17] = at 0.000305 µM, OCI-C5x cells, with rucaparib 10 µM, 100% = cells with rucaparib alone
# [18] = at 0.000305 µM, OCI-C5x cells, without rucaparib
# [19] = at 0.000305 µM, OCI-P5x cells, with rucaparib 20 µM, 100% = cells with rucaparib alone
# [20] = at 0.000305 µM, OCI-P5x cells, without rucaparib
# [21] = at 0.00122 µM, OCI-C5x cells, with rucaparib 10 µM, 100% = cells with rucaparib alone
# [22] = at 0.00122 µM, OCI-C5x cells, without rucaparib
# [23] = at 0.00122 µM, OCI-P5x cells, with rucaparib 20 µM, 100% = cells with rucaparib alone
# [24] = at 0.00122 µM, OCI-P5x cells, without rucaparib
# [25] = at 0.00488 µM, OCI-C5x cells, with rucaparib 10 µM, 100% = cells with rucaparib alone
# [26] = at 0.00488 µM, OCI-C5x cells, without rucaparib
# [27] = at 0.00488 µM, OCI-P5x cells, with rucaparib 20 µM, 100% = cells with rucaparib alone
# [28] = at 0.00488 µM, OCI-P5x cells, without rucaparib
# [29] = at 0.0195 µM, OCI-C5x cells, with rucaparib 10 µM, 100% = cells with rucaparib alone
# [30] = at 0.0195 µM, OCI-C5x cells, without rucaparib
# [31] = at 0.0195 µM, OCI-P5x cells, with rucaparib 20 µM, 100% = cells with rucaparib alone
# [32] = at 0.0195 µM, OCI-P5x cells, without rucaparib
# [33] = at 0.0781 µM, OCI-C5x cells, with rucaparib 10 µM, 100% = cells with rucaparib alone
# [34] = at 0.0781 µM, OCI-C5x cells, without rucaparib
# [35] = at 0.0781 µM, OCI-P5x cells, with rucaparib 20 µM, 100% = cells with rucaparib alone
# [36] = at 0.0781 µM, OCI-P5x cells, without rucaparib
# [37] = at 0.313 µM, OCI-C5x cells, with rucaparib 10 µM, 100% = cells with rucaparib alone
# [38] = at 0.313 µM, OCI-C5x cells, without rucaparib
# [39] = at 0.313 µM, OCI-P5x cells, with rucaparib 20 µM, 100% = cells with rucaparib alone
# [40] = at 0.313 µM, OCI-P5x cells, without rucaparib
# [41] = at 1.25 µM, OCI-C5x cells, with rucaparib 10 µM, 100% = cells with rucaparib alone
# [42] = at 1.25 µM, OCI-C5x cells, without rucaparib
# [43] = at 1.25 µM, OCI-P5x cells, with rucaparib 20 µM, 100% = cells with rucaparib alone
# [44] = at 1.25 µM, OCI-P5x cells, without rucaparib
# [45] = at 5 µM, OCI-C5x cells, with rucaparib 10 µM, 100% = cells with rucaparib alone
# [46] = at 5 µM, OCI-C5x cells, without rucaparib
# [47] = at 5 µM, OCI-P5x cells, with rucaparib 20 µM, 100% = cells with rucaparib alone
# [48] = at 5 µM, OCI-P5x cells, without rucaparib
smiles,measurement,setting,value
S=C(NCc1ccc2c(c1)OCO2)N1CCN(c2ncnc3c2oc2ccccc23)CC1,liver cell % of control,[1],79.8% and 74.8% and 83.5%
same,parasite % of control,[1],3.34% (inactive) and 4.31% (inactive) and 22.8% (inactive)
same,AC50,[2],18.6 µM (active)
same,fold change,[3]; [11],0.868 (inactive)
same,fold change,[3]; [12],1.07
same,cell count,[3]; [13],3980
same,cell count,[3]; [14],4580
same,SSMD,[4],2.08
same,cell count,[4],7510
same,plate-normalised HSF1 focus index,[4],1.08 (inactive)
same,z-score,[5]; [15],-0.551 (inactive)
same,z-score,[5]; [16],0.864
same,viability,[6]; [17],112% (inactive)
same,viability,[6]; [18],101% (inactive)
same,viability,[6]; [19],89.7% (active)
same,viability,[6]; [20],92.1% (active)
same,viability,[6]; [21],117% (inactive)
same,viability,[6]; [22],100% (inactive)
same,viability,[6]; [23],96.6% (active)
same,viability,[6]; [24],98.2% (active)
same,viability,[6]; [25],109% (inactive)
same,viability,[6]; [26],104% (inactive)
same,viability,[6]; [27],97.2% (active)
same,viability,[6]; [28],95.2% (active)
same,viability,[6]; [29],105% (inactive)
same,viability,[6]; [30],98.9% (active)
same,viability,[6]; [31],109% (inactive)
same,viability,[6]; [32],105% (inactive)
same,viability,[6]; [33],115% (inactive)
same,viability,[6]; [34],111% (inactive)
same,viability,[6]; [35],110% (inactive)
same,viability,[6]; [36],101% (inactive)
same,viability,[6]; [37],110% (inactive)
same,viability,[6]; [38],111% (inactive)
same,viability,[6]; [39],105% (inactive)
same,viability,[6]; [40],104% (inactive)
same,viability,[6]; [41],118% (inactive)
same,viability,[6]; [42],107% (inactive)
same,viability,[6]; [43],103% (inactive)
same,viability,[6]; [44],103% (inactive)
same,viability,[6]; [45],128% (inactive)
same,viability,[6]; [46],129% (inactive)
same,viability,[6]; [47],101% (inactive)
same,viability,[6]; [48],101% (inactive)
CC1Cc2ccccc2N1C(=O)Cc1nc(N2CCOCC2)cc(=O)[nH]1 (configuration not stated),outcome,[7],inactive
CC(C)C[C@H](NC(=O)[C@H](Cc1ccccc1)NC(=O)OCc1ccccc1)C(=O)C=O,outcome,[7],inactive
C#CCC(Cc1cnc2nc(N)nc(N)c2n1)c1ccc(C(=O)N[C@@H](CCC(=O)O)C(=O)O)cc1 (some centres not stated),outcome,[7],inactive
CC[C@@H]1[C@H](F)C(=O)N[C@@H]1COc1nccc2cc(C(N)=O)c(OC)cc12,outcome,[8],inactive
COCC(=O)NC/C=C/c1ccc2ncnc(Nc3ccc(Oc4ccc(C)nc4)c(C)c3)c2c1,outcome,[7],inactive
CS(=O)(=O)c1ccc(-c2cnc(NCc3ccco3)n3cnnc23)cc1,AC50,[7],20.9 µM (active)
COc1ccc2c(c1)C(c1ccc(F)cc1)=C(CN1CCCC1)CO2,outcome,[7],inactive
same,outcome,[8],inactive
Cc1csc(NC(=O)c2sc3nc4c(c(C(F)(F)F)c3c2N)CCC4)n1,outcome,[7],inactive
CC(C)C(=O)Nc1ncc(-c2cc(C(F)F)nn2-c2c(Cl)cccc2Cl)s1,liver cell % of control,[1],78% and 87.1% and 89.1%
same,parasite % of control,[1],2.64% (inactive) and 20.3% (inactive) and 36.7% (inactive)
same,outcome,[9],inactive
CN1CCN(c2ccc(OC(F)(F)F)c(Nc3ncc4c(n3)-c3c(c(C(N)=O)nn3CCO)CC4)c2)CC1,AC50,[2],0.118 µM (active)
same,fold change,[3]; [11],0.983 (inactive)
same,fold change,[3]; [12],0.326
same,cell count,[3]; [13],1120
same,cell count,[3]; [14],1140
same,z-score,[5]; [15],1.84 (inactive)
same,z-score,[5]; [16],-0.694
same,viability,[6]; [17],119% (inactive)
same,viability,[6]; [18],114% (inactive)
same,viability,[6]; [19],90% (active)
same,viability,[6]; [20],84.5% (active)
same,viability,[6]; [21],125% (inactive)
same,viability,[6]; [22],112% (inactive)
same,viability,[6]; [23],94.4% (active)
same,viability,[6]; [24],86.5% (active)
same,viability,[6]; [25],123% (inactive)
same,viability,[6]; [26],105% (inactive)
same,viability,[6]; [27],88.1% (active)
same,viability,[6]; [28],58.9% (active)
same,viability,[6]; [29],125% (inactive)
same,viability,[6]; [30],60% (active)
same,viability,[6]; [31],78.1% (active)
same,viability,[6]; [32],20.2% (active)
same,viability,[6]; [33],67.6% (active)
same,viability,[6]; [34],40.8% (active)
same,viability,[6]; [35],64.7% (active)
same,viability,[6]; [36],14.3% (active)
same,viability,[6]; [37],49.1% (active)
same,viability,[6]; [38],27.6% (active)
same,viability,[6]; [39],70% (active)
same,viability,[6]; [40],13.1% (active)
same,viability,[6]; [41],37.5% (active)
same,viability,[6]; [42],28.9% (active)
same,viability,[6]; [43],73.8% (active)
same,viability,[6]; [44],13.7% (active)
same,viability,[6]; [45],40.7% (active)
same,viability,[6]; [46],26.6% (active)
same,viability,[6]; [47],74.1% (active)
same,viability,[6]; [48],14.5% (active)
O=C(Nc1cccnc1)c1cc(-c2ccnc(F)c2)ccc1OCc1ccccc1,AC50,[7],18.6 µM (active)
Cc1ccc2cc(-c3c(C)ccc(C(=O)c4c(-c5ccccc5)n(C)n(-c5ccccc5)c4=O)c3N)ccc2n1,outcome,[7],inactive
same,outcome,[8],inactive
CC/C(=C(/c1ccc(/C=C/C(=O)O)cc1)c1ccc2[nH]ncc2c1)c1ccc(F)cc1Cl,AC50,[7],26.3 µM (active)
C[C@H]1CC2[C@@H]3CCC4=CC(=O)C=C[C@]4(C)[C@@]3(F)[C@@H](O)C[C@]2(C)[C@@]1(O)C(=O)CO (some centres not stated),outcome,[7],inactive
same,outcome,[8],inactive
FC(F)(F)c1ccc(Nc2nc3ccc(Oc4ccnc(-c5ncc(C(F)(F)F)[nH]5)c4)cc3[nH]2)cc1,AC50,[9],20.9 µM (active)
CC(C)OC(=O)CCC/C=C\C[C@@H]1[C@@H](/C=C/[C@@H](O)COc2cccc(C(F)(F)F)c2)[C@H](O)C[C@@H]1O,AC50,[9],23.5 µM (active)
same,remaining NAD,[10],10 nM (inactive)
OCCC#Cc1nc(-c2ccc(F)cc2)c(-c2ccncc2)n1CCCc1ccccc1,liver cell % of control,[1],306% and 93.3% and 95.7%
same,parasite % of control,[1],3.85% (inactive) and 44.3% (inactive) and 36.9% (inactive)
same,AC50,[7],26.3 µM (active)
same,outcome,[8],inactive
Cn1cc(-c2cnn3c(N)c(Br)c(C4CCCNC4)nc23)cn1 (configuration not stated),outcome,[7],inactive
same,fold change,[3]; [11],0.949 (inactive)
same,fold change,[3]; [12],0.873
same,cell count,[3]; [13],6160
same,cell count,[3]; [14],6490
same,z-score,[5]; [15],0.0709 (inactive)
same,z-score,[5]; [16],-0.322
CCCCCCCCCCCCCCCCOC[C@@H](O)COP(=O)(O)O,fold change,[3]; [11],0.944 (inactive)
same,fold change,[3]; [12],0.298
same,cell count,[3]; [13],5730
same,cell count,[3]; [14],6070
CCCCC[C@H](O)/C=C/[C@@H]1[C@@H](C/C=C\CCCC(=O)OCC(O)CO)[C@@H](O)C[C@H]1O (some centres not stated),fold change,[3]; [11],0.942 (inactive)
same,fold change,[3]; [12],1.39
same,cell count,[3]; [13],5810
same,cell count,[3]; [14],6170
O=C(OCc1ccccc1)[C@H](O)c1ccccc1,fold change,[3]; [11],1.04 (inactive)
same,fold change,[3]; [12],0.545
same,cell count,[3]; [13],5580
same,cell count,[3]; [14],5350
CCCCC[C@H](O)/C=C/[C@@H]1[C@@H](C/C=C\CCCC(=O)NCC)[C@@H](O)C[C@H]1O,fold change,[3]; [11],0.749 (inactive)
same,fold change,[3]; [12],1.63
same,cell count,[3]; [13],5570
same,cell count,[3]; [14],7440
Cc1ccc(Nc2cc(N[C@@H]3CCCC[C@@H]3N)nnc2C(N)=O)nc1C,outcome,[8],inactive
